Among all 370,000 compounds or so, about 2,100 (0.57%) were called active.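 How the source made its calls: active means inhibition above mean plus 3 SD of compounds lying within the high and low control bounds (cut at about 19% in these data); inactive means the rest.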 Only a selection was taken, and actives are over-represented in it overall.
biological target: Group 3 secretory phospholipase A2 (Homo sapiens) (UniProt Q9NZ20); assay: human group III sPLA2 inhibitors, primary screen, biochemical, QFRET, BODIPY PC-A2 liposome substrate (AID 743126); conditions: QFRET BODIPY PC-A2 liposome hydrolysis, fluorescence; at 12.2 µM; hits give high values;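 further: 0% = median of test compound wells and 100% = no enzyme DMSO wells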
Sequence (Q9NZ20 whole entry, looked up): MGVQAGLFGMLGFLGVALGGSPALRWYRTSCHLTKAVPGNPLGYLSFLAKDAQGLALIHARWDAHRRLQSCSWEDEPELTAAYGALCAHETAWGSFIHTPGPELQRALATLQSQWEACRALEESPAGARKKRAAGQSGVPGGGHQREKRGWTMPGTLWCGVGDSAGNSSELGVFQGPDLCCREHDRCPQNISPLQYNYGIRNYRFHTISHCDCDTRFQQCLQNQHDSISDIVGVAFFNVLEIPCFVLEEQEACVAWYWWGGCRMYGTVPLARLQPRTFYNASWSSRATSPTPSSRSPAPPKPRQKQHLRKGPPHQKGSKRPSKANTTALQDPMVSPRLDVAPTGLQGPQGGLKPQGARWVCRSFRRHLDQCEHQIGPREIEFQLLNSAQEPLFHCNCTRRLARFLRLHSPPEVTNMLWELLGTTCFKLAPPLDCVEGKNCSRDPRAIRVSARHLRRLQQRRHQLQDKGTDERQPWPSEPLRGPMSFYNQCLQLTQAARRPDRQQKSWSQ

inhibition, inactive:
O=C(CSc1nnc(COc2ccccc2)n1-c1ccc(Cl)cc1)Nc1ccc2c(c1)OCO2 -14.5%
O=C(NCCOc1ccccc1)c1ccccc1F 8.32%
CN(C)S(=O)(=O)c1cccc(C(=O)N/N=C\c2ccco2)c1 1.45%
CCn1c(-c2ccncc2)n[nH]c1=S 3.35%
O=C(C1CCCN1S(=O)(=O)c1ccccc1)N1CCc2ccccc2C1 (configuration not stated) -2.35%
Brc1ccccc1C1N=C(c2ccccc2)NO1 (configuration not stated) 9.79%
COc1ccc(Cl)cc1C(=O)NNC(=O)c1nc2nc(C)cc(C)n2n1 5.45%
CCC(c1ccc(NC(=O)OC(C)(C)C)cc1)c1cc(OC)cc(OC)c1 (configuration not stated) -18.5%
CCCNC(=O)Nc1ccc2c(c1)C(=O)N(C)[C@H]1CC[C@H](CC(=O)NCC3CCCCC3)O[C@@H]1CO2 -24.2%
CC(C)N1CCCCC(NC(=O)C(C)(C)C)C1=O (configuration not stated) -4.58%
O=C(OC12CCCN(C1)/C(=C/c1cccnc1)C2)C1CCCC1 (configuration not stated) -0.59%
CCOC(=O)[C@]12CCCC=C1N(Cc1ccc(OC)cc1)C(=O)[C@@H]2CC(=O)NCc1cccs1 -4.75%
CC(Oc1ccc(Cl)cc1)C(=O)Nc1ncccn1 (configuration not stated) 1.61%
O=C1CC[C@@H](COc2ccc3[nH]cc(-c4ccccc4)c3c2-c2ccccc2)N1 -47.7%
Cc1ccc(CSc2nnc(SCC(=O)NN=Cc3cc(Br)ccc3F)s2)cc1 8.12%
O=C(NCc1ccc(Cl)cc1)C1CCCN(c2nc3ccccc3o2)C1 (configuration not stated) 0.81%
COC(=O)C1CN(Cc2ccc(F)cc2)CCS(=O)(=O)N1Cc1ccc(Cl)cc1 (configuration not stated) 0.13%
CC(C)(C)CC(=O)Nc1nc(C(N)Cc2ccc(C(F)(F)F)cc2)cs1 (configuration not stated) 6.39%
O=C(OC12CCCN(C1)/C(=C/c1ccccc1)C2)c1ccco1 (configuration not stated) 4.15%
CCOC(=O)C1(Cc2ccccc2)CCN(Cc2cn(C(C)=O)c3ccccc23)CC1 -23.2%
COc1ccc(CCNC(=O)CSc2nc3c([nH]2)c(=O)n(C)c(=O)n3C)cc1 5.11%
C[C@@H]1ON(C)[C@H]2C[C@H]3c4[nH]c5cccc(-c6ccc7c(c6)OCO7)c5c4CCN3C[C@@H]12 -5.9%
N#Cc1ccccc1NC(=O)COc1c(Br)cc(Br)c2cccnc12 5.73%
Cc1cc(C)cc(NC(=O)N2CCC(N(C)CCC(C)C)CC2)c1 10.3%
Cc1cc(C(=O)Nc2ccc(C)c(S(=O)(=O)N3CCOCC3)c2)c2ccccc2n1 -16.7%
O=C(CNC(=O)c1ccccc1)OC(C(=O)Nc1cc([N+](=O)[O-])ccc1F)c1ccccc1 (configuration not stated) 10.8%
Cc1nn(C)cc1C(=O)NNC(=S)Nc1ccc(Cl)cc1 7.95%
O=C(COC(=O)/C=C/c1nc2ccccc2s1)Nc1ccccc1Oc1ccccc1 8.15%
C[C@H]1[C@H](NC(=O)c2cccc(N(C)C)c2)CC[C@@]23CCCN2C(=O)CCC[C@@H]13 -4.79%
Clc1ccc(-n2c(SC/C=C/c3ccccc3)nnc2-c2ccco2)cc1 -11.5%
O=C(CN1CCN(c2ccc(O)cc2)CC1)Nc1ccc(-c2ccccc2)cc1 2.26%
N#Cc1ccccc1OC[C@@H](O)CN1CCC(C(O)(c2ccccc2)c2ccccc2)CC1 -25.3%
Cc1cc(C)n2ncc(C(=O)Nc3ccc4c(c3)OCCO4)c2n1 0.96%
COC(=O)C1CN(CC(C)C)CCS(=O)(=O)N1Cc1ccc(F)cc1 (configuration not stated) 5.81%
CCCCn1c(N)c(N(CCOC)C(=O)c2sc3ccccc3c2Cl)c(=O)[nH]c1=O 5.32%
COC(=O)[C@]12C[C@H](CC(=O)NCCCN3CCCC3=O)C(=O)N(CCc3ccc(OC)c(OC)c3)C1=C[C@H](COCc1ccccc1)O[C@@H]2C 11.1%
CCCCNC(=O)C[C@H]1C(=O)N(Cc2ccc(OC)cc2)C2=CCCC[C@@]21C(=O)OCC 12.9%
CC(C)CNS(=O)(=O)CC1NCCc2ccccc21 (configuration not stated) 3.21%
Cc1ccc(CN2CCCCC(NC(=O)C3CCCCC3)C2=O)cc1 (configuration not stated) 2.08%
CCn1c(=O)n2n(c1=O)[C@@]1(C=C3CCCC[C@H]32)N=C(NC(=O)c2ccccc2)N(Cc2ccccc2)[C@H]1Cc1ccccc1 10.8%
COc1ccc(C(=O)NNc2cc(C)nc(NNC(=O)c3ccc(OC)cc3)n2)cc1 -3.83%
CN(C)CC(=O)N[C@@H]1C[C@@H]2O[C@H](CO)CC[C@@H]2O[C@@H]1CCc1ccc(C#Cc2ccccc2)cc1 -19.5%
O=C(CCS(=O)(=O)c1ccccc1)Nc1ccc(Cl)c(Cl)c1 -9.24%
O=C(NN1C(=O)C2CCCCC2C1=O)c1ccco1 (configuration not stated) -6.36%
Cc1ccc2c(c1)N(CC(=O)N1CCCc3ccccc31)C(=O)C(C)O2 (configuration not stated) 0.55%
CCOc1ccc2[nH]c(=O)c(CN(CCCO)C(C)=O)cc2c1 -0.39%
CN1[C@H](Cc2ccccc2)COc2cccc(N3CCSCC3)c2S1(=O)=O -2.69%
CC[C@]1(O)CC2CN(CCc3c([nH]c4ccccc34)[C@@](C(=O)OC)(c3cc4c(cc3OC)N(C=O)[C@H]3[C@@](O)(C(=O)OC)[C@H](OC(C)=O)[C@]5(CC)C=CCN6CC[C@]43[C@@H]65)C2)C1 (some centres not stated) 13.5%
O=C(COc1ccc(S(=O)(=O)NCCc2ccccc2)cc1)N1CCCC1 -5.12%
CCCCOCCCNC(=O)C[C@H]1C[C@@]2(C(=O)OC)C(=C[C@H](C(C)(C)C)O[C@@H]2C)N(CCc2ccc(OC)c(OC)c2)C1=O -14.2%
O=C(NCCC1=CCCCC1)C1CCN(S(=O)(=O)c2ccc(Cl)s2)CC1 -2.99%
CCOc1ccc(Br)cc1S(=O)(=O)Nc1cccc(S(=O)(=O)N(CC)CC)c1 -8.7%
CC(=O)NN1C(=O)c2ccccc2NC1c1ccccc1 (configuration not stated) 4.64%
CN(CC(=O)Nc1ccc(OC(F)(F)F)cc1)C(=O)C1CCC1 14.1%
Cc1c[nH]c2cccc(-c3ccc(Cl)cc3)c12 -16.5%
COC[C@@H]1CCCN1c1ccc2c(c1)O[C@H](C)CCN(C1CC1)S2(=O)=O -5.4%
CCOC(=O)CNC(=O)/C=C/c1c(Cl)cccc1Cl -5.13%
COc1ccc(C2Nc3ccccc3C(=O)N2Cc2cccs2)cc1COc1c(C)cccc1C (configuration not stated) 4.57%
CCCC[C@H](C(=O)N(CC)c1ccccc1)[C@@H](O)c1ccc2ccccc2c1 -3.7%
COC(=O)c1cccc(Cn2ccc3ccc(-c4ccc5ccn(C(=O)C6CCCCC6)c5c4)cc32)c1 -3.82%
O=[N+]([O-])c1cc([N+](=O)[O-])c2cccnc2c1O 2.18%
COC(=O)[C@]12C[C@H](CC(=O)NCC34CC5CC(CC(C5)C3)C4)C(=O)N(Cc3ccc(Cl)cc3Cl)C1=C[C@H](COCc1ccccc1)O[C@@H]2C -6.39%
O=C(Nc1nc2ccc(Cl)cc2s1)c1cc(-c2ccc(Cl)cc2)nc2ccccc12 13.3%
O=C(NNc1cc(Cl)cc(Cl)c1)c1c(F)cccc1Cl 3.94%
O=C(NC1CCC1)c1ccc(C#Cc2cccc(F)c2)c[n+]1[O-] -4.97%
COc1ccc(/C=C(/NC(=O)c2ccco2)C(=O)Nc2ccc(C(C)=O)cc2)cc1 10.6%
O=C(CSc1nnc(COc2ccccc2)n1Cc1ccco1)c1ccc2ccccc2c1 -53.5%
C=C(C)C#CC(Cc1ccccc1)NCC1CC1 (configuration not stated) 4.73%
COc1ccc([C@H]2OC(=O)C[C@H]2C(=O)N2CCN(c3ccccc3F)CC2)cc1OC -0.35%
O=C(O)/C=C/C(=O)NNc1ccc([N+](=O)[O-])cc1 -1.39%
CC(=O)OC12CCCN(C1)/C(=C/c1ccncc1)C2 (configuration not stated) 8.67%
CC(=O)Nc1ccc(Oc2ccc3c(c2)C(=O)NC3=O)cc1 1.41%

inhibition, active:
C=CCn1c(C23CC4CC(CC(C4)C2)C3)n[nH]c1=S 23.5%
O=C(CCl)NNc1cccc(Cl)n1 71%
CC(=O)c1nnn(-c2ccc(Cl)cc2C#N)c1C 21.4%
S=c1[nH]nc(-c2ccco2)n1/N=C/c1ccccc1 19.3%
CCc1ccc(NC2Nc3cc(C)nn3S2)cc1 (configuration not stated) 23.9%
O=C(NNC(=S)NC1CCCCC1)c1ccccc1Cl 20.1%
Cc1cccc(C)c1NC(=O)CN1C(=O)C(C)Oc2ccccc21 (configuration not stated) 20.8%
O=C(NN1C(=O)C2C3C=CC(C3)C2C1=O)c1ccco1 (configuration not stated) 22.3%
Cc1ccc(-c2csc(NNC(=O)c3ccccc3)n2)cc1 41.2%
CC(=O)Oc1ccc2c(c1)C(=O)c1ccccc1C2=O 20.7%
CN(C)S(=O)(=O)c1cccc(NC(=S)N/N=C/C(=O)c2ccccc2)c1 24%
NS(=O)(=O)c1ccc(CCNC(=O)NC2CCCCC2)cc1 20.7%
N#CC1(Nc2ccc(-c3ccc(Cl)cc3)cc2)CCCC1 23.6%
O=C(OC12CC3CC(CC(C3)C1)C2)c1ccc(NCc2cc(O)ccc2O)cc1 42.5%
CCCCCCCCCCOC(=O)C[N+](C)(C)CC1CCCCC1O (configuration not stated) 19.3%
COc1ccccc1OCCn1c(SCC(N)=O)nc2ccccc21 22.2%
COCCCNC(=O)CNC(=S)N(Cc1cc(OC)c(OC)c(OC)c1)C1CCCC1 26.1%
COCCn1c(SCC(=O)Nc2cc(OC)ccc2OC)nc2c(c1=O)SC(C)C2 (configuration not stated) 20.3%
CC(C)(C)c1cc2cccnc2n1Cc1cccc(F)c1 20.9%
C=CCNc1scc(-c2ccccc2)[n+]1CC=C 20.2%
